# The panel holds about 83,000 compounds, 20% with a hit somewhere; the sample as a whole holds those more often.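 Results are percent growth after 48 hours of single-concentration exposure. 100 means growth as in untreated cells, lower positive values show inhibition; negative values down to -100 show cell death.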 The source made the active and inactive calls. Rule for the calls: active = growth percent below 10; inactive = the rest.
# System: SK-MEL-2 melanoma
# Assay: NCI-60 one-dose screen, 48 h (100 = growth as untreated, 0 = no growth, -100 = all killed)
# Settings: 10 µM unless noted
row,Structure (SMILES),growth
1,COc1cc(NC(=O)c2cccc(-c3cc(=O)c4c(OC)c(OC)c(OC)cc4o3)c2)cc(OC)c1OC,41.7% (inactive)
2,COc1ccc(NC(=O)c2cccc(-c3cc(=O)c4c(O)c(OC)c(OC)cc4o3)c2)cc1,83.4% (inactive)
3,CO[C@H]1/C=C/O[C@@]2(C)Oc3c(C)c(O)c4c(c3C2=O)C(=O)C(/C=N/N(c2ccccc2)c2ccccc2)=C(NC(=O)/C(C)=C\C=C\[C@H](C)[C@H](O)[C@@H](C)[C@@H](O)[C@@H](C)[C@H](OC(C)=O)[C@@H]1C)C4=O,-60.8% (active)
4,COc1ccc(C(=O)/C=C/c2cc3c(c(OC)c2)OCC(=O)N3)cc1,110% (inactive)
5,Nc1nc(N)c(-c2ccc(Cl)cc2)c(/C=C/c2ccc([N+](=O)[O-])cc2)n1,88.7% (inactive)
6,C=C(Cl)COC(=O)C(C)(C)O,92.9% (inactive)
7,COc1ccc(OC)c(Nc2nc3nonc3nc2Nc2cc(OC)ccc2OC)c1,64.5% (inactive)
8,COc1cc2oc(-c3cccc(C(=O)Nc4ccc(C)cc4)c3)cc(=O)c2c(OC)c1OC,42.3% (inactive)
9,NC(=S)N/N=C/C(=O)O,85.3% (inactive)
10,COC1=CC(c2ccc[nH]2)=N/C1=C\c1[nH]c(C)c(C(=O)OCCn2cc(CCC[C@@H]3Cc4cc(O)ccc4C4CC[C@]5(C)[C@@H](O)CC[C@H]5C43)nn2)c1C (stereo partly specified),122% (inactive)
11,O=C1CSC(c2ccccc2)N1c1ccccc1 (stereo unspecified),74.4% (inactive)
12,O=C(Nc1cccc2[nH]c(C(F)(F)F)nc12)c1cc(Cl)ccc1Cl,-4.53% (active)
13,COc1cc(NC(=O)c2cccc(-c3cc(=O)c4c(O)c(OC)c(OC)cc4o3)c2)cc(OC)c1OC,69.6% (inactive)
14,COc1ccc(-c2nc3sc4c(c3c(=O)[nH]2)CCCC4)c2ccccc12,29.4% (inactive)
15,COc1ccc(OC)c(Nc2nc3nonc3nc2Nc2cccc(Br)c2)c1,-17.4% (active)
16,O=C(c1ccccc1)c1ccc(Cl)c([N+](=O)[O-])c1,95.3% (inactive)
17,Nc1c(C(=O)Nc2ccccc2)sc2nc3c(cc12)CCCCCC3,9.7% (active)
18,Clc1ccc2[nH]c3c(NCCCN4CCOCC4)ncnc3c2c1,94.5% (inactive)
19,CCOc1cccnc1/C=N/NC(N)=S,52.2% (inactive)
20,COc1ccc(/C(C)=N/NS(=O)(=O)c2ccc(C)cc2)cc1OC,122% (inactive)
21,CCCCNC(=O)NS(=O)(=O)c1ccc(N2N=C(c3ccc(C)cc3C)CC2c2ccc(N(C)C)cc2)cc1 (stereo unspecified),78% (inactive)
